Measurements reported in PubChem BioAssay AID1332 (Southern Research Institute, 2008).
Converted amounts (≈) assume the structure as drawn. Out of some 1,100 compounds screened, about 170 (15%) were called active. No rule for the calls is given here. These entries were drawn from the full list.

Assay: Confirmatory growth inhibition assay, mycobacterium tuberculosis h37rv, with cytotoxicity (AID 1332);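 as to CC50: Vero cells exposed to compounds for 72 hours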;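 as to IC50: bacteria incubated 7 days before adding Alamar blue readout reagent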
Details: M. tuberculosis H37Rv growth inhibition; CC50: measured here: Vero cell cytotoxicity; IC50: measured here: IC50 H37Rv replicates
For O=c1cc(-c2ccc(O)cc2)oc2c(C3O[C@H](CO)[C@@H](O)[C@H](O)[C@H]3O)c(O)cc(O)c12 (some centres undefined), the IC50 was greater than 20 µg/mL and the outcome was “inactive”. In the case of CCOC(=O)Oc1c(OC)cc(C(=O)O[C@@H]2C[C@@H]3CN4CCc5c([nH]c6cc(OC)ccc56)[C@H]4C[C@@H]3[C@H](C(=O)OC)[C@H]2OC)cc1OC, the IC50 is reported as 7.94 µg/mL (≈ 11.9 µM) and the outcome is reported as “active”. For NCC1CCC(C(=O)O)CC1 (centres undefined), the IC50 was greater than 20 µg/mL and the outcome was “inactive”. In the case of O=C(O)[C@@H]1[C@H]2C[C@H]3c4[nH]c5ccccc5c4CCN3C[C@@H]2CC[C@@H]1O, the IC50 is reported as greater than 20 µg/mL and the outcome is reported as “inactive”. With N=C(N=C(N)N)N1CCOCC1 the IC50 was greater than 20 µg/mL and the outcome was “inactive”. With C[C@H](CCC(=O)O)[C@H]1CC[C@H]2[C@@H]3[C@H](O)C[C@@H]4C[C@H](O)CC[C@]4(C)[C@H]3CC[C@]12C the IC50 was greater than 20 µg/mL and the outcome was “inactive”. In the case of Cn1nnnc1SCC1=C(C(=O)O)N2C(=O)[C@@H](NC(=O)[C@H](O)c3ccccc3)[C@H]2SC1, the IC50 is reported as greater than 20 µg/mL and the outcome is reported as “inactive”. For CCc1cccc(CC)c1NC(=O)CN(CC(=O)O)CC(=O)O, the IC50 was greater than 20 µg/mL and the outcome was “inactive”. For COC(=O)[C@H]1[C@H]2C[C@@H]3c4[nH]c5cc(OC)ccc5c4CCN3C[C@H]2C[C@@H](OC(=O)c2cc(OC)c(OC)c(OC)c2)[C@@H]1OC, the IC50 was 2.32 µg/mL (≈ 3.81 µM) and the outcome was “active”. For C=C1[C@@H](O)[C@]23C[C@@H]1[C@@H](O)C[C@H]2[C@@]12C4[C@@H]3C[C@@H]1[C@@](C)(CC[C@@H]2O)CN4CC, the IC50 was greater than 20 µg/mL and the outcome was “inactive”. With COC(=O)[C@H]1[C@H]2C[C@@H]3c4[nH]c5cc(OC)ccc5c4CCN3C[C@H]2C[C@@H](OC(=O)/C=C/c2cc(OC)c(OC)c(OC)c2)[C@@H]1OC the CC50 was greater than 6 µg/mL, the IC50 was 4.23 µg/mL (≈ 6.67 µM) and the outcome was “active”. In the case of CN1C2CCCC1CC(=O)C2, the IC50 is reported as greater than 20 µg/mL and the outcome is reported as “inactive”. With CC(C)(C)NCC(O)COc1cccc2c1CC(O)C(O)C2 (centres undefined) the IC50 was greater than 20 µg/mL and the outcome was “inactive”. For CCCCN(CCCC)CCCOC(=O)c1ccc(N)cc1, the IC50 was greater than 20 µg/mL and the outcome was “inactive”. With CC(C)(C)NC[C@H](O)COc1cccc2c1CCCC2=O the IC50 was greater than 20 µg/mL and the outcome was “inactive”. With NC(N)=NC(N)=NCCc1ccccc1 the IC50 was greater than 20 µg/mL and the outcome was “inactive”. For CC(=O)N=c1sc(S(N)(=O)=O)nn1C, the IC50 was greater than 20 µg/mL and the outcome was “inactive”. With COc1cnc(NS(=O)(=O)c2ccc(N)cc2)nc1 the IC50 was greater than 20 µg/mL and the outcome was “inactive”. For NC[C@H]1O[C@H](OC2[C@@H](N)C[C@@H](N)[C@H](O)[C@H]2O[C@@H]2O[C@H](CO)[C@@H](O)[C@H]2O)[C@H](N)[C@@H](O)[C@@H]1O (some centres undefined), the IC50 was greater than 20 µg/mL and the outcome was “inactive”.
